Whole data set: some 140,000 sequences, median “enrichment ratio after two sorts for PhoP signalling” near 0, cut for the highest 2% near 11. The entries come from a sample that favours the highest values as a whole. Where only a bound is given, the exact number is not on record here.

The values below come from a collection of fitness landscapes (doi:10.1126/science.1257360).

To fix the notation:
B1: PhoQ; a variant is named by its letters at X, in order, P23837 (parent)
chain: MKKLLRLFFPLSLRVRFLLATAAVVLVLSLAYGMVALIGYSVSFDKTTFRLLRGESNLFYTLAKWENNKLHVELPENIDKQSPTMTLIYDENGQLLWAQRDVPWLMKMIQPDWLKSNGFHEIEADVNDTSLLLSGDHSIQQQLQEVREDDDDAEMTHSVAVNVYPATSRMPKLTIVVVDTIPVELKSSYMVWSWFIYVLSANLLLVIPLLWVAAWWSLRPIEALAKEVRELEEHNRELLNPATTRELTSLVRNLNRLLKSERERYDKYRTTLTDLTHSLKTPLXXLQXXLRSLRSEKMSVSDAEPVMLEQISRISQQIGYYLHRASMRGGTLLSRELHPVAPLLDNLTSALNKVYQRKGVNISLDISPEISFVGEQNDFVEVMGNVLDNACKYCLEFVEISARQTDEHLYIVVEDDGPGIPLSKREVIFDRGQRVDTLRPGQGVGLAVAREITEQYEGKIVAGESMLGGARMEVIFGRQHSAPKDE

In this assay the parent is B1. Put plainly: enrichment ratio after two sorts for PhoP signalling (ratio (wild type AVST 3.29)); higher = more functional. As to conditions: with PhoP (E. coli).
For LSQM, the enrichment ratio was at most 0.25.
For NLVR the value was at most 0.25; for SGPQ, at most 0.25.
On to FWSM, for which the enrichment ratio was at most 0.25.
For VAFK the value was at most 0.25.
With MYIN, the enrichment ratio was at most 0.25.
EPPF: the enrichment ratio was at most 0.25.
For IMLD, the enrichment ratio was at most 0.25.
The same measure for AQCC: 32.6.
Regarding KKNM, the enrichment ratio was at most 0.25.
As to TKNM, the enrichment ratio turned out to be 31.9.
The same measure for HKNM: at most 0.25; for NQCC: at most 0.25.
Turning to EQCC, the enrichment ratio is at most 0.25.
The same measure for TTTA: 5.71; for TTTI: 22.1.
The same measure for YTTI: at most 0.25; for ITTI: at most 0.25.
For GTTI the value was 13.5.
As to GVTI, the enrichment ratio amounted to 4.7.
On to PPTP, for which the enrichment ratio is at most 0.25.
Turning to GSSK, the enrichment ratio was at most 0.25.
Turning to GSTG, the enrichment ratio was at most 0.25.
On to GGSI, for which the enrichment ratio amounted to 12.3.
Consider NGSI, for which the enrichment ratio is at most 0.25.
The same measure for GQSI: at most 0.25; for GSSI: 14.1; for TGSI: 19.6.
The same measure for NISI: at most 0.25; for RGSI: at most 0.25; for MYCI: at most 0.25.
For LDCF the value was at most 0.25.
DHSM: the enrichment ratio is at most 0.25.
Regarding GGII, the enrichment ratio amounted to 1.19.
The same measure for YTII: at most 0.25; for GYII: 0.285.
On to GTII, for which the enrichment ratio amounted to 13.8.
For GCII, the enrichment ratio turned out to be 18.2.
For the variant GNII, the enrichment ratio was determined as 8.44.
The same measure for KMAN: at most 0.25.
For the variant TMAK, the enrichment ratio worked out at 16.1.
The same measure for DMAN: at most 0.25; for NMAK: at most 0.25.
Take TMAN: the enrichment ratio is 18.9.
For HAAK the value was at most 0.25; for TMPM, at most 0.25.
For KMAM the value was at most 0.25; for KMNM, at most 0.25; for TMNM, 35.
For TMIM, the enrichment ratio is at most 0.25.
The same measure for TMAM: 26.9; for HYTR: at most 0.25.
Take LWGW: the enrichment ratio is at most 0.25.
The same measure for NTYY: at most 0.25; for YIFC: at most 0.25; for CVCM: at most 0.25.
The same measure for TMGM: 3.21; for TMTM: 17.1; for TMWM: at most 0.25.
The same measure for TWYG: at most 0.25; for QGFA: 1.27.
QPGF: the enrichment ratio is at most 0.25.
For FFGF, the enrichment ratio is at most 0.25.
For QGFF the value was 13.9; for QIGF, 12.5.
The same measure for QEGF: at most 0.25; for QIHF: at most 0.25; for QGGF: 18.4.
For FFFF the value was at most 0.25; for LRWS, at most 0.25; for ITEW, at most 0.25.
Consider ELKD, for which the enrichment ratio was at most 0.25.
In the case of HCGH, the enrichment ratio was at most 0.25.
For the variant NAPY, the enrichment ratio was at most 0.25.
For CITA the value was 12.4; for CIMV, 12.9.
Take CIFA: the enrichment ratio is at most 0.25.
As to CICV, the enrichment ratio came to 0.57.
Consider CIWI, for which the enrichment ratio is at most 0.25.
The same measure for CITI: at most 0.25; for TNDF: at most 0.25; for YDRL: at most 0.25.
On to VIWT, for which the enrichment ratio was at most 0.25.
For WDYR the value was at most 0.25; for GTGM, 6.32.
The same measure for GDCG: at most 0.25; for RIRE: at most 0.25; for QEYL: 1.39.
As to QTDS, the enrichment ratio is 8.33.
The same measure for QSYL: 13.9.
With QTGM, the enrichment ratio was determined as 12.
The same measure for QTGD: at most 0.25; for QTNS: 0.432; for QTNL: 10.8.
Turning to KSYL, the enrichment ratio was at most 0.25.
For QTDH the value was 29.3.
On to QTPM, for which the enrichment ratio is at most 0.25.
As to QGDH, the enrichment ratio was at most 0.25.
The same measure for QTNY: 17.5.
The same measure for DLEK: at most 0.25; for IPTS: at most 0.25.
As to VIYV, the enrichment ratio is at most 0.25.
On to KMFH, for which the enrichment ratio was at most 0.25.
The same measure for KSEQ: at most 0.25; for TVLM: 0.847.
As for KYWW, the enrichment ratio was at most 0.25.
For KESK the value was at most 0.25; for KVEK, at most 0.25.
For KTHS, the enrichment ratio is 0.436.
For VEPK the value was at most 0.25; for QTHF, 3.14.
The same measure for QTRL: at most 0.25; for QTWL: 21.9; for QTYL: 12.8.
The same measure for FDYL: at most 0.25; for QGWL: 2.29; for QTPA: at most 0.25.
As to QTYI, the enrichment ratio was determined as 12.9.
In the case of QGYL, the enrichment ratio amounted to 9.62.
PSTY: the enrichment ratio is at most 0.25.
The same measure for DPTW: at most 0.25; for RMLN: at most 0.25; for HIRM: at most 0.25.
On to SLCT, for which the enrichment ratio is 19.2.
Regarding KYCT, the enrichment ratio was at most 0.25.
For SRCT, the enrichment ratio was at most 0.25.
Regarding IACT, the enrichment ratio is at most 0.25.
For the variant TECT, the enrichment ratio came to 5.22.
The same measure for WLCT: at most 0.25; for SACT: 14; for PLCT: at most 0.25.
For SECT the value was 24.6; for HEHS, at most 0.25; for NPLN, at most 0.25.
With KDNG, the enrichment ratio is at most 0.25.
The same measure for TGQY: 5.59; for SYEM: at most 0.25; for LFDK: at most 0.25.
LFMM: the enrichment ratio was at most 0.25.
With YGQR, the enrichment ratio was at most 0.25.
Take GEAT: the enrichment ratio was found to be 14.1.
For GNTT the value was 2.98; for GELT, 11.2; for GEYT, 0.289.
The same measure for GETA: at most 0.25; for GETT: 16.2.
For GEAA the value was 11.4; for GEAS, 9.56; for GEYI, at most 0.25.
GEAY: the enrichment ratio stood at 23.4.
Take GEGD: the enrichment ratio was at most 0.25.
Take GENY: the enrichment ratio is at most 0.25.
For MCVP the value was at most 0.25.
